# Compound activity as filed in PubChem.
# IMPase inh – IMPase inhibition in cells. inhibition (IP1 accumulation), % at 46.1 µM. 120,000 tested, under 10 active. CHO-M1 cells, IP1 accumulation, HTRF TR-FRET ratio; active = well fitted curve in the direction sought with a large enough effect in the signal ratio, not every such curve was filed as active; inconclusive = small, poorly fitted or top-dose-only effect, or a change in a side signal; inactive = no such curve, though single readings can be large or run the other way; the % refers to the signal ratio;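 note: cells stimulated with carbachol in lithium chloride buffer; plate controls were DMSO basal wells for no effect and reference inhibitor wells for full effect; higher means more IMPase inhibition seen as more IP1 and lower FRET ratio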
# Target sequence (P97697 whole entry, looked up): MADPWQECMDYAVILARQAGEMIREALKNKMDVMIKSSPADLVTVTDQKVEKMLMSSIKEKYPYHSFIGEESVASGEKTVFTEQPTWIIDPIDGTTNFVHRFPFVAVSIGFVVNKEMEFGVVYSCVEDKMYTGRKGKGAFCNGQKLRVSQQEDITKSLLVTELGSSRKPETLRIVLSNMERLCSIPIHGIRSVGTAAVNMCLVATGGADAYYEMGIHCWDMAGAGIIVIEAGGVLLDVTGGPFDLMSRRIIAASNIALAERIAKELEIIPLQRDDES
#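 CHO-M1, 2000 cells/well, cultured 16–30 h; cpd up to 46 uM; carbachol (50 uM solution, stimulation buffer w/ 50 mM LiCl, pH 7.4), 30 min 37C; IP-One TR-FRET, 10 min RT; Ex 320/Em 665, 620; Hill-fit AC50.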
# HTT ATP protect – Huntington cell model cytoprotection by ATP luminescence; actives 0.14% (n = 230,000); PC12 HTT-Q103 induced, cytoprotection, ATP luminescence, 40 h; Potency, µM (doses to about 56.4 µM), for the others: cytoprotection (ATP increase), usual class: activators; note: potency is the fitted concentration of half-maximal effect; % of control where 0% means no effect; nearly all actives have a fitted effect of over 45% in size
#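 Readout: ATPlite luminescence (ATP level). Model: stable PC12, inducible Htt exon1 Q103-GFP. Inducer: tebufenozide, 100 nM final. Compounds: dose series. No G418 in medium.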
# HPGD inh – blocks human HPGD enzyme activity. purified HPGD, NADH fluorescence kinetic, PGE2 substrate. P15428. actives 4.3% (n = 150,000). AID 894. Potency, µM, for the others: at the highest dose activity change, negative = inhibition, most hits filed as inhibitors; active = well fitted inhibition curve with a large enough effect, not every such curve was filed as active; inconclusive = small, poorly fitted or top-dose-only effect, or another doubt; inactive = no such curve, though single readings can be large or run the other way; note: potency is the fitted concentration of half-maximal effect; % is set by controls: 0 for no effect and ±100 for the full control effect
# Target sequence (P15428 whole entry, looked up): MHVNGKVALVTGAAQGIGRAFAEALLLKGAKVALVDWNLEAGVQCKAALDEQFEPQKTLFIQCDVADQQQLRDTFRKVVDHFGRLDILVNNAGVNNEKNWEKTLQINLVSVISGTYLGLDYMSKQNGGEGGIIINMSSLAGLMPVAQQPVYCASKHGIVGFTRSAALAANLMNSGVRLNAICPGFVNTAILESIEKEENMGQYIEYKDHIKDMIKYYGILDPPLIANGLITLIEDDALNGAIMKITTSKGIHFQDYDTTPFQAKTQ
#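 NADH formation kinetics: reaction with 30 uM PGE2 and 1 mM NAD+ (final), 20 nM enzyme, Tris-HCl pH 8 with Tween 20, after 15 min compound preincubation at room temperature. Fluorescence change, last versus first of five reads.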
# ALDH1A1 inh – ALDH1A1 (human) enzyme inhibition; Purified ALDH1A1, NADH fluorescence, propionaldehyde substrate; Potency, µM (series often up to 75.3 µM), for inactives: at the top dose activity, negative = inhibition, usual class: inhibitors; actives 7.3% (n = 220,000); active = well fitted inhibition curve with a large enough effect, not every such curve was filed as active; inconclusive = small, poorly fitted or top-dose-only effect, or another doubt; inactive = no such curve, though single readings can be large or run the other way;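 note: potency is the fitted concentration of half-maximal effect; plate controls were no enzyme wells and a reference inhibitor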
# HttQ103 aggreg – mutant huntingtin aggregation inhibition; PC12 HttQ103-GFP aggregates, Acumen cytometry, 40 h; actives 1.1% (n = 220,000); Potency, µM (titrated, usually from 46.1 µM), for inactives: top-dose activity change, negative = inhibition, usual class: inhibitors; note: potency is the fitted concentration of half-maximal effect; % is set by controls: 0 for no effect and ±100 for the full control effect; nearly all actives have a fitted effect of over 60% in size
#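 Aggregates are detected as GFP objects 1–25 µm with signal 6 STDEV over background in lysates of induced PC12 cells. These carry Huntingtin exon 1 with 103 glutamines fused to GFP under an ecdysone promoter; compounds titrated.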
# IMPase Li cell – cell-permeable IMPase inhibitors with lithium potentiation | Potency, µM (doses to about 59.4 µM), for the others: at the highest dose activity, negative = IMPase inhibition, actives largely listed as inhibitors | actives 0.35% (n = 210,000) | CHO-M1 cells, IP1 TR-FRET (IP-One), carbachol + lithium;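 note: IP1 builds up when IMPase is blocked and the TR-FRET signal falls; potency is the fitted concentration of half-maximal effect; plate controls were basal vehicle for no effect and high inhibitor control for full effect; nearly all actives have a fitted effect of over 50% in size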
#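 CHO cells stably expressing M1 receptor (2000/well, cultured 16–30 h) treated 30 min at 37C with compound plus low lithium. Cytosolic IP1 by TR-FRET (665/620 ratio and 620 channel) after 10 min lysis; AC50 by Hill fit.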
# Numbers without * were called inactive; ? = inconclusive; . = no result given; [ ] = dose if it differs, or a comment. Only some compounds are listed: those with a hit (about 9.4% of all), similar ones and a draw of the others. Unless noted, calls come from the whole dose curve; as a rule, active = well fitted curve in the direction sought with a large enough effect; inconclusive = small, poorly fitted or top-dose-only effect, or another doubt; inactive = no such curve, though single readings can be large; an effect the other way counts as inactive or inconclusive.
SMILES,IMPase inh,HTT ATP protect,HPGD inh,ALDH1A1 inh,HttQ103 aggreg,IMPase Li cell
CC1Cc2ccccc2N1C(=O)CSc1nnnn1C1CCCC1 (stereo not drawn),4,15%,-18%,2.5µM*,6%,4%[38.3 µM]
COc1ccc(CNC(=S)Nc2cc(C)cc(C)c2)cc1,9,25%,-10%,1%,-5%,-22%[38.3 µM]
O=[N+]([O-])c1cccc(NC(=S)NCc2ccncc2)c1,.,.,.,9.5µM*,-10%,-2%
Cc1cc(C(=O)CSc2nc3ccccc3c(=O)[nH]2)c(C)n1C,19,-13%,22µM*,-4%,17%,2%[38.3 µM]
Cn1c(=O)cc(SCC(=O)N2CCCC2)c2ccc(Cl)cc21,-29,-15%,14µM*,?,-3%,-22%[38.3 µM]
O=C(CSc1ncn[nH]1)c1ccc2c(c1)OCO2,5,8%,-11%,-3%,-26%,11%[38.3 µM]
Cc1cc(Cl)cc(Cl)c1OCC(=O)NCc1ccco1,1,-29%,25µM*,?,29%,-6%[38.3 µM]
c1ccc(Nc2nc(NCC3CCCO3)c3ccccc3n2)cc1 (stereo not drawn),.,-23%,.,?,?,35%
Cc1ccc(N2C(=O)C(CC(=O)Nc3cccc(F)c3)N(C3CC3)C2=O)cc1 (stereo not drawn),.,-13%,.,20µM*,-1%,3%
O=S1(=O)CC(O)C(NCc2ccco2)C1 (stereo not drawn),-9,16%,-2%,2%,-10%,28%[38.3 µM]
COc1ccc(S(=O)(=O)NCCOc2ccccc2)cc1-n1cnnn1,.,-32%[10 µM],.,8.9µM*,-13%[9.22 µM],1%
COc1ccc2c(c1)O[C@@H]1c3ccc(OC)cc3OCC21 (stereo partly drawn),.,-40%,0%,0%,.,-6%
O=C(COC(=O)c1ccc2c(=O)n3c(nc2c1)CCC3)NC1CCS(=O)(=O)C1 (stereo not drawn),.,-24%,.,-3%,0.0063µM*,2%
Cc1cc(C(=O)CN2C(=O)CCC2=O)c(C)n1Cc1ccccc1,12,-20%,-10%,7.1µM*,12%,-9%[38.3 µM]
O=C(c1ccco1)N(Cc1cccs1)C1CCS(=O)(=O)C1 (stereo not drawn),14,-3%[0.074 µM],-6%,-5%,-13%,-6%[38.3 µM]
COc1ccccc1NC(=S)NCc1ccco1,-5,-3%,-29%,-11%,12%,25%[38.3 µM]
O=c1[nH]c(SCc2n[nH]c(=S)n2-c2ccccc2)nc2sc3c(c12)CCC3,-10,-13%,13µM*,-8%,1%[9.22 µM],25%[38.3 µM]
Cc1ccc2c(CN3CCN(CCO)CC3)cc(=O)oc2c1C,-2,?,-11%,-13%,10%,18%[38.3 µM]
C#C[C@]1(OC(C)=O)CC[C@H]2[C@@H]3CCC4=CC(=O)CC[C@@H]4[C@H]3CC[C@@]21C,.,-116%,-6%,6%,.,25%
CCN(C(=O)c1ccc(C(=O)N(CC)c2ccccc2C)cc1)c1ccccc1C,-3,.,.,.,.,.
COCC(C)N=C1NN=C(c2cccs2)C(CC(=O)O)S1 (stereo not drawn),.,5%,.,13µM*,15%,3%
CC(C)(C)C(=O)CC1(O)C(=O)N(Cc2ccc(Cl)cc2)c2ccccc21 (stereo not drawn),13,0%,-7%,?,7%,-7%[38.3 µM]
CN(C)c1ccc(C2NCC(CCl)O2)cc1 (stereo not drawn),8,15%,-5%,1.4µM*,-2%,21%[38.3 µM]
CCC(C)CCCCC(=O)N[C@@H](CCN)C(=O)N[C@H](C(=O)N[C@@H](CCN)C(=O)N[C@H]1CCNC(=O)C([C@@H](C)O)NC(=O)[C@@H](CCN)NC(=O)[C@H](CCN)NC(=O)[C@H](CC(C)C)NC(=O)[C@@H](CC(C)C)NC(=O)[C@H](CCN)NC1=O)[C@@H](C)O (stereo partly drawn),.,-84%,-5%,-3%,.,-1%
COc1cc(CNn2c(C)n[nH]c2=S)cc(Cl)c1OCc1ccc(F)cc1,2,-18%,13µM*,-1%,-32%,47%[38.3 µM]
SMILES,IMPase inh,HTT ATP protect,HPGD inh,ALDH1A1 inh,HttQ103 aggreg,IMPase Li cell
Cc1csc(N/N=C/c2ccc(O)c([N+](=O)[O-])c2)n1,13,3%[10 µM],?,?,.,31%[38.3 µM]
O=Cc1sc(Nc2ccccc2)nc1Cl,.,?,.,-7%,-8%,5%
COc1ccc(CNC(=O)C(OC(=O)c2nsc(Cl)c2Cl)C(C)C)cc1 (stereo not drawn),.,.,.,?,.,6%
COc1cccc(N(CC(=O)NCC2CCCO2)C(=O)CCC(=O)Nc2nccs2)c1 (stereo not drawn),.,-2%[10 µM],.,-3%,-7%[9.22 µM],0%
O=C(NC1CCCC1)C(c1ccncc1)N(Cc1ccco1)C(=O)c1ccc(-c2ccccc2)[nH]1 (stereo not drawn),.,8%,.,?,?,2%
COc1ccc2[nH]c(=O)c(CN(C)C(=O)c3ccncc3)cc2c1,4,-3%[0.074 µM],?,?,-15%,20%[38.3 µM]
O=C(c1cc2ccccc2c(=O)o1)N1CCCc2ccccc21,1,-18%,-5%,4.5µM*,0%,-4%[38.3 µM]
Fc1ccc(NC(=S)N2CCN(c3ncccn3)CC2)cc1,.,-7%[10 µM],.,2%,4%,4%
CCOCCCNC(=O)CNC(=S)N(Cc1ccccc1F)C1CCCCC1,-3,-2%,-12%,14µM*,-1%,1%[38.3 µM]
CC(=O)N[C@@H](Cc1c[nH]c2ccccc12)C(=O)OCC(=O)Nc1ccc(S(=O)(=O)N(C)C)cc1,.,.,.,4µM*,16%,-1%
COC(=O)c1cc(NC(=O)c2ccc(OC)cc2)c(=O)oc1C,.,-21%,.,2%,3%,9%
CC(/C=N/NC(=O)Cc1cccn1C)=C\c1ccco1,-1[1.84 µM],12%[10 µM],?,14µM*,?,53%[38.3 µM]
CCOC(=O)c1c(NC(=O)CCCOc2ccccc2C)sc2c1CCC(C)C2 (stereo not drawn),-11,.,.,.,.,.
Cn1c(=O)[nH]c(=O)c2c1nc(N1CCCCC1)n2CCCSc1nc2ccccc2s1,9,15%[10 µM],16µM*,?,15%,17%
CN(CC(=O)Nc1cc([N+](=O)[O-])ccc1Cl)Cc1ccc(Br)cc1,15,11%[10 µM],-11%,10µM*,-28%,7%
CCC(=O)c1cc2c(C)cc(=O)oc2c(C)c1OC,-12,-3%[10 µM],-17%,-11%,-33%,8%
O=C(c1ccc(-c2nnc(Nc3ccccc3)c3ccccc23)cc1)N1C[C@H]2C[C@H](C1)c1cccc(=O)n1C2,6,-23%,32µM*,13%,11%,16%[38.3 µM]
Cc1nc2ccccn2c1C(=O)NNS(=O)(=O)c1ccc(C(C)(C)C)cc1,.,21%[0.074 µM],-1%,1.1µM*,-28%,11%
COc1ccc(N=C2SC(C(=O)N3CCN(c4ccc([N+](=O)[O-])cc4)CC3)CC(=O)N2C)cc1 (stereo not drawn),.,-56%,.,10µM*,5%,-1%
COc1ccccc1NC(=O)CCN1CCCCC1,-4,.,.,.,.,.
Cc1ccc(C(=O)N2CC(C(=O)O)C2)cc1,.,-8%[10 µM],.,-2%,25%,6%
COc1ccc(CC(=O)Nc2ccc3c(c2)CCC3)cc1OC,9,2%,-7%,-7%,13µM*,22%[38.3 µM]
Cc1c(C(=O)NCCN2CCOCC2)oc2ccc(S(=O)(=O)N3CCCCCC3)cc12,16,-5%,-17%,25µM*,-11%,15%[38.3 µM]
